Experimental data: PubChem BioAssay AID624305 (National Center for Advancing Translational Sciences (NCATS), 2012)
Records with an inconclusive call do not appear. Unmarked numbers belong to inactive results. Calls of active or inactive are those of the source. The call rests on the fitted dose curve; in most records, active means well fitted activation curve with a large enough effect; inconclusive means small, poorly fitted or top-dose-only effect; inactive means no such curve, though single readings can be large or run the other way.

experiment: qHTS assay for re-activators of p53 using a Luc reporter: Hit Validation; conditions: p53-responsive luciferase reporter cells, luminescence, H1299 line expressing heat-sensitive Ala138Val p53; series mostly up to 46.1 µM; activation: at the top concentration; further: nearly all actives have a fitted effect of over 75% in size; on activation: 0% is about no effect
Outline: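 H1299 (p53-null) cells stably carrying p53-A138V and a BP100-luciferase reporter, 1000 cells/well, treated 24 h at 37 deg C. Compounds at several concentrations, 1:5 dilution; nocodazole control; luminescence read after 10 min with detection reagent.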
Potency means the concentration at half of the fitted maximal effect.

SMILES	activation	Potency
Cc1noc(C)c1C(=O)Nc1nc(-c2ccc(F)cc2)cs1	-25% [at 9.22 µM]	
CCc1cc(C(=O)c2ccc(C)cc2)c(NC(=O)CCl)s1	11.5%	
O=C(NNC1=C(C(=O)C(F)(F)F)CCC1)c1cccc(O)c1	-18.8%	
O=C(COC(=O)c1cn(-c2ccccc2)nc1-c1ccc(F)cc1)Nc1ncc(Cl)cc1Cl	21.9%	
COC(=O)Cc1n[nH]c(=S)[nH]c1=O	-15.1%	
Cc1ccc2nc(-c3ccc(NC(=O)CN4C(=O)c5ccccc5C4=O)cc3)sc2c1		5.17 µM (active)
Cn1c(C(=O)Nc2ccc3c(c2)OCCO3)cc2sccc21		5.8 µM (active)
Clc1ccccc1Nc1nc2ccccc2o1		5.17 µM (active)
CCOC(=O)c1c(C)[nH]c(C(=O)OCCOc2ccccc2C)c1C		1.3 µM (active)
CCOC(=O)c1c(NC(=O)C2COc3ccccc3O2)sc2c1CCN(Cc1ccccc1)C2 (configuration not stated)	-4.69%	
O=C(Nc1ccc(N2CCCCCC2)cc1)c1ccc[nH]1		1.16 µM (active)
CCOC(=O)N1CCN(S(=O)(=O)c2ccc(C(=O)NNc3nc4c(C)cc(C)cc4s3)cc2)CC1	-31.8%	
c1ccc2sc(-c3ccc4c(c3)OCO4)nc2c1		2.31 µM (active)
c1ccc(Oc2cc(-n3cncn3)ncn2)cc1	30.2%	
Cc1ccc(NC(=O)CCN2C(=O)c3cccc([N+](=O)[O-])c3C2=O)c(Br)c1	38%	
COc1cccc(N(C(=O)c2nc3nccc(C)n3n2)c2nc3ccccc3s2)c1		7.31 µM (active)
O=c1[nH]c(N/N=C/c2ccc(O)cc2)nc2ccccc12		4.61 µM (active)
CS(=O)(=O)N1CCC(C(=O)Nc2cc(Cl)c(Cl)cc2Cl)CC1	-4.17%	
CCCCCCC1CC(/C(C)=N\NC(N)=O)OC1=O (configuration not stated)	-6.77%	

SMILES	activation	Potency
CCSc1nnc(SCC(=O)NC2CCCCC2)s1	-8.33%	
Cc1cccc(Nc2cc(=O)[nH]c(=O)[nH]2)c1C	0%	
Brc1ccc(-c2nc3ccccc3s2)s1		3.26 µM (active)
O=C(Nc1cccc(N=Cc2cc(Cl)cc(Br)c2O)c1)c1ccco1	6.77%	
Cc1ccc(C(=O)Nc2cnc3sc(C)nn3c2=O)cc1		6.51 µM (active)
O=C(NCc1ccc(-c2nc3ccccc3s2)cc1)c1cc2ccccc2o1	-4.17%	
CC1(C)CC(=O)CC(=O)/C1=N\Nc1c(Cl)cc(Cl)cc1Cl	11.5%	
Cc1cc(C)c2nc(NNC(=O)c3ccc(S(=O)(=O)N4CCc5ccccc5C4)cc3)sc2c1	352%	
COc1ccc(CCC(=O)NC(C)C2CCCO2)cc1 (configuration not stated)	-26%	
O=C(Nc1ccc2c(c1)CCC2)c1ccccc1		0.411 µM (active)
Cc1cccc(Nc2nc(N3CCOCC3)nc(N3CCOCC3)n2)c1	35.9%	
S=c1[nH]nc(-c2ccco2)n1Cc1ccccc1	-16.1%	
Cc1cc(C(F)(F)F)c(C#N)c(SCC(=O)Nc2nc3ccccc3s2)n1		1.46 µM (active)
CCOC(=O)c1c(C)[nH]c(C(=O)CSc2ccccc2)c1C		0.517 µM (active)
Cc1cccc(NC(=O)c2oc3c(c2C)C(=O)CC(C)(C)C3)n1	34.9%	
OC1(C2(O)CC(c3ccccc3)ON2)CCCCC1 (configuration not stated)	-85.4%	
CN1CCN(C(=O)CCCN2C(=O)/C(=C/c3ccc(Cl)cc3)SC2=S)CC1		9.2 µM (active)
COc1cccc(C2(c3cccc(OC)c3)CC2C(=O)Nc2cccc3ccccc23)c1 (configuration not stated)	-28.6%	
